LASV entry inh = qHTS for Inhibitors of binding or entry into cells for Lassa Virus; Potency, µM (series often up to 49.2 µM), most hits filed as inhibitors; 18,000 compounds, 4.1% hits; Lassa virus pseudotyped entry inhibition, cell-based qHTS; AID 720533, 2013
Marburg entry = qHTS for Inhibitors of binding or entry into cells for Marburg Virus; Potency, µM (highest dose often 49.2 µM), usual class: inhibitors; AID 720532, 2013; Marburg virus pseudotype entry/binding inhibition, cell-based; 18,000 compounds, 6.5% hits
Hits are given with their value; – = inactive; ? = inconclusive; · = not tested or not shown; ! = repeats disagree; [ ] = remark or other dose. Only some compounds are listed: those with a hit (about 8.6% of all), similar ones and a draw of the others. Calls follow the shape of the full dose curve; tested in HEK293 cells.

SMILES	LASV entry inh	Marburg entry
Nc1c(S(=O)(=O)O)cc(Nc2cccc3ccccc23)c2c1C(=O)c1ccccc1C2=O	–	–
C[C@H](CCCC(C)(C)O)[C@H]1CC[C@H]2[C@@H]3CC=C4C[C@@H](O)CC[C@]4(C)[C@H]3CC[C@]12C	–	–
COc1ccc(CN2CCOc3ccc(CN4CCC(Oc5cccnc5)CC4)cc3C2)c(F)c1	–	11µM
CC(C)=CCCC(C)=CCON=C1C[C@@H](O)[C@@H](O)[C@@H]2[C@H]3C(=O)N(Cc4ccc5c(c4)OCO5)C(=O)[C@@H]3CC[C@H]12	·	–[8.59 µM]
COc1cccc([C@@H]2Oc3ccc(OC)cc3[C@H](O)[C@H]2O)c1	–	–
CCOC(=O)CN1C(=O)[C@]2(O[C@H](C)CC3=CCCC32)c2c(Br)cccc21 (stereo partly drawn)	–[8.59 µM]	?
CCN1C(=NCCCOC(C)C)NC(c2ccccc2)C(C(=O)OC)=C1C (stereo not drawn)	–[8.59 µM]	–[8.59 µM]
CC[N+]1(C)[C@@H]2CC[C@H]1CC(OC(=O)[C@H]1CC[C@@](C(=O)OC3C[C@H]4CC[C@@H](C3)[N+]4(C)CC)(c3ccccc3)c3ccccc31)C2 (stereo partly drawn)	–	–
Cc1ccc(C(=O)Nc2ccc(S(=O)(=O)O)c3cc(S(=O)(=O)O)cc(S(=O)(=O)O)c23)cc1NC(=O)c1cccc(NC(=O)Nc2cccc(C(=O)Nc3cc(C(=O)Nc4ccc(S(=O)(=O)O)c5cc(S(=O)(=O)O)cc(S(=O)(=O)O)c45)ccc3C)c2)c1	–	3.1µM!
O=c1[nH]c2ccccc2n1CCCN1CCN(C(c2ccccc2)c2ccccc2)CC1	?	16µM
O=C(NCC1Cc2cccc(-c3cccnc3)c2O1)c1ccc2cc[nH]c2c1 (stereo not drawn)	–	–
COc1ccc(NC(=O)OCCN2CCN(Cc3ccccc3)CCC2=O)cc1	–	–
CC(C)(CO)NC(=O)c1cnn(-c2ncc3c(n2)-c2ccccc2CC3)c1C1CC1	–	–
CC(=O)NC1C(OC2OC(CC(O)C3OC([N+]4=CCC(=O)NC4=O)C(O)C3O)C(O)C(O)C2NC(=O)/C=C/CCCCCCCCC(C)C)OC(CO)C(O)C1O (stereo not drawn)	–	?
CC(=O)O[C@@H]1C(CO[Si](C)(C)C(C)(C)C)=C(Br)C(=O)[C@@H]2O[C@]12C	–	–
CN(C)CCN1C(=O)c2ccccc2N(C)c2ccccc21	?	35µM!
CCCNC(=O)OC[C@H]1O[C@H](CCON=C2c3cc(OC)ccc3O[C@H](c3cccc(OC)c3)[C@H]2O)C=C[C@H]1Oc1ccc(OC)cc1	–[8.59 µM]	?
COC(=O)C1=C(C)N(Cc2ccccc2)C(=NCc2ccc(OC)cc2)NC1c1ccccc1 (stereo not drawn)	–[8.59 µM]	–[8.59 µM]
CCn1c(-c2nonc2N)nc2c(C#CC(C)(C)O)nc(OCC(N)c3ccccc3)cc21 (stereo not drawn)	·	3.15µM
CN(Cc1cc(Br)cc(Br)c1N)C1CCCCC1	28µM	?
COc1cc(=O)n2c(c1C(=O)N(C)Cc1nonc1C)CCN(Cc1cc(F)ccc1F)CC2	–	–
CCOC(=O)C1=C(c2ccccc2)c2cc(OC)ccc2OC1C(=O)OCC (stereo not drawn)	–	–
CN1C2CCC1CC(C(=O)OC(CO)c1ccccc1)C2 (stereo not drawn)	–	–
O=C(O)CC/C=C\CC[C@H]1[C@@H](N2CCCCC2)[C@@H](O)C[C@@H]1OCc1ccc(-c2ccccc2)cc1	–	–
Cc1ccc(S(=O)(=O)NCl)cc1	–	–
SMILES	LASV entry inh	Marburg entry
COc1cccc(CNC(=O)c2c(OC)cc(=O)n3c2CCN(C(=O)c2ccc(C)nc2)CC3)c1	–	–
CCNC(C)Cc1cccc(C(F)(F)F)c1 (stereo not drawn)	–	–
Cc1ccc(S(=O)(=O)N2CCC(=O)N([C@H](COCc3cccc(C(F)(F)F)c3)C(C)C)CC2)cc1	–	?
Cc1noc(C)c1-c1nccc(NCc2cccnc2)n1	–	–
COc1ccc(CCN(C)CCCOc2ccc(S(=O)(=O)c3[nH]c4ccccc4c3C(C)C)cc2)cc1OC	14µM	4µM
CCCC[N+]12C3CC(C(CC)[C@H]1O)[C@@H]1C(O)C4(C[C@@H]12)c1ccccc1N(C)C34 (stereo partly drawn)	–	?
CC(C)C(=O)OCC(=O)[C@@]12O[C@H](C3CCCCC3)O[C@@H]1C[C@H]1[C@@H]3CCC4=CC(=O)C=C[C@]4(C)[C@H]3[C@@H](O)C[C@@]12C	28µM	?
O=C(c1ccc(N2CCC(NCCCn3ncc4ccccc43)CC2)cc1)N1CCc2ccccc2C1	?	20µM
COc1cc2oc(=O)cc(-c3ccc(-c4cccc(N)c4)cc3)c2c(OC)c1OC	–	?
COc1ccc2cc(CNCc3ccccc3C(F)(F)F)c(N3CCCC(CO)C3)nc2c1 (stereo not drawn)	–	–
NC1(C(=O)O)CCc2cc(C(=O)O)ccc21 (stereo not drawn)	–	–
CCn1c(-c2nonc2N)nc2ccc(F)cc21	–	?
CN1CCOC(c2ccccc2)c2ccccc2C1 (stereo not drawn)	?	11µM!
C[N+]1(C)[C@@H]2CC(OC(=O)C(O)(c3cccs3)c3cccs3)C[C@H]1[C@@H]1O[C@@H]12 (stereo partly drawn)	–	–
Cc1cc(-c2cc(F)cc3c2OC(CNC(=O)CCn2cncn2)C3)ccc1F (stereo not drawn)	–	–
c1ccc(CN(CC2=NCCN2)c2ccccc2)cc1	–	?
C=C(C)CN1CC[C@@]23c4c5ccc(O)c4O[C@H]2c2[nH]c4ccccc4c2C[C@]3(O)[C@@H]1C5	?	22µM
CCCC1O[C@@H]2C[C@H]3[C@@H]4CCC5=CC(=O)C=C[C@]5(C)[C@H]4[C@@H](O)C[C@]3(C)[C@]2(C(=O)CO)O1 (stereo partly drawn)	–	–
CC(C)(C)NC[C@H](O)COc1ccccc1C1CCCC1	?	7.9µM
CN(CCc1ccc(Cl)c(Cl)c1)[C@@H]1CCCC[C@@H]1N1CCCC1	?	7.9µM
Cc1c(C(=O)NCc2ccc3c(c2)OCO3)cnn1-c1ncc2c(n1)-c1ccccc1CC2	–	–
CCCCCN=c1ccn(Cc2ccccc2)c2ccccc12	20µM	14µM
Cc1ccc(CN2C[C@H](Sc3ccccn3)C[C@H]2C(=O)Nc2ccc3sc(C)nc3c2)cc1	–	?
CC(=O)[C@]1(O)CCC2C3CCC4=CC(=O)CC[C@@]4(C)C3CC[C@]21C (stereo partly drawn)	–	–
COC(=O)N[C@@H](C=Cc1ccccc1)C[N+](=O)[O-]	–[8.59 µM]	–[8.59 µM]
SMILES	LASV entry inh	Marburg entry
CCCCC/C=C\C/C=C\C/C=C\C/C=C\CCCC(=O)Nc1ccc(O)cc1	31.6µM	?
COC(=O)/C(C)=C\CC12OC(C)(C)C3CC(C=C4C(=O)c5c(OC)c6c(c(CC=C(C)C)c5OC431)OC(C)(CCC=C(C)C)C=C6)C2=O (stereo not drawn)	4.47µM	2.82µM
CCCCc1oc2ccccc2c1C(=O)c1cc(I)c(OCCN(CC)CC)c(I)c1	·	20µM
O=C1NCCN1CCN1CCC(c2cn(-c3ccc(F)cc3)c3ccc(Cl)cc23)CC1	22µM	11µM
CCCCC/C=C\C/C=C\CCCCCCCC(=O)NCCc1ccc(O)c(O)c1	–	–
N#Cc1cccc(Nc2ncc(-c3ccccc3)o2)c1	–	–
CC1=C(/C=C/C(C)=C/C=C/C(C)=C/C=C/C=C(C)/C=C/C=C(C)/C=C/C2=C(C)C[C@@H](O)CC2(C)C)C(C)(C)C[C@H](O)C1	28µM	–
O=C(CCCN1CCN(c2ccc(F)cc2)CC1)NC1c2ccccc2CSc2ccccc21 (stereo not drawn)	–	14µM
CCCCS(=O)(=O)N1CCc2nc(-c3ccccc3)c3c(c2C1)CO[C@@H](C)C3	–[8.59 µM]	–[8.59 µM]
O=C(Nc1cccc(C(=O)NC2CC2)c1)c1ccccc1	–	–
O[C@H]1[C@H]2c3cc4c(cc3CN3CCC(=C[C@@H]1O)[C@H]23)OCO4	–	–
CCCCC/C=C\C[C@@H]1O[C@H]1C(O)/C=C\C/C=C\CCCC(=O)O (stereo partly drawn)	–	–
CCCCCC1C(=O)O[C@H](C)[C@@H](NC(=O)c2cccc(NC=O)c2O)C(=O)OC(C)C1OC(=O)CC(C)C (stereo partly drawn)	?	0.1µM
NCCC(=O)[N-][C@@H](Cc1cnc[nH]1)C(=O)O.[Zn]	–	–
CC(C)n1cnc2c(NCc3ccccc3)nc(NCCO)nc21	–	–

From PubChem BioAssay
